Data reported in PubChem BioAssay (NCI).
About 83,000 compounds went through this panel and 20% of them were active in at least one assay; those are over-represented in the sample as a whole.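 Method: cells in 96-well plates; compound added at one concentration; 48 h incubation; percent growth measured; values under 10 scored active.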 Activity calls are given as the source filed them.

What was measured:
Assay in all cases: NCI-60 one-dose screen, 48 h (100 = growth as untreated, 0 = no growth, -100 = all killed)
Conditions in all cases: 10 µM unless noted
[1] = test system: SK-MEL-2 melanoma
[2] = test system: EKVX NSCLC
[3] = test system: SN12C renal
[4] = test system: UO-31 renal
[5] = test system: TK-10 renal
[6] = test system: ACHN renal
[7] = test system: A498 renal
[8] = test system: CCRF-CEM leukemia
[9] = test system: MOLT-4 leukemia

Measured: growth

c1ccc2nc(Cn3cc[n+](Cc4ccc5ccccc5n4)c3)ccc2c1
inactive: [1] 55% | [2] 88.3% | [3] 40.5% | [4] 88% | [5] 98.3% | [6] 102% | [7] 90.7% | [8] 80% | [9] 65.4%

Cc1ccc2c(C3C(C#N)=C(N)Oc4cc5ccccc5cc43)cc(=O)oc2c1 (stereo not given)
inactive: [1] 27.8% | [2] 40% | [3] 46.3% | [4] 47.3% | [5] 47.6% | [6] 50.6% | [7] 30.8% | [8] 13% | [9] 20.8%

CCC1S/C(=N\N=C(/C)c2cc3ccccc3o2)N(c2ccccc2)C1=O (stereo not given)
inactive: [1] 99.6% | [2] 135% | [3] 120% | [4] 75.9% | [5] 108% | [6] 100% | [7] 136%
active: [8] -72.8% | [9] -80.8%

CS(=O)(=O)OCC(COS(C)(=O)=O)C(c1ccccc1)c1ccccc1
inactive: [1] 123% | [2] 99.1% | [3] 89.2% | [4] 91.2% | [5] 110% | [6] 107% | [7] 93.3% | [8] 99.6% | [9] 75.7%

COc1ccc(-c2coc3c(CO)c(O)ccc3c2=O)cc1
inactive: [1] 19.2% | [2] 72.1% | [3] 10.1% | [4] 24.3% | [5] 75.2% | [6] 20.8% | [7] 68.6% | [8] 45.2% | [9] 91.3%

C=C1C(=O)O[C@H]2[C@H]1CC/C(COC(=O)c1ccccc1)=C\CC[C@@]1(C)O[C@@H]21
active: [3] -22.4% | [4] -95.7% | [5] -0.228% | [6] -83.7% | [8] -26% | [9] -22.2%
inactive: [1] 15% | [2] 11.5% | [7] 99.4%

O=c1c(-c2ccc3c(c2)OCO3)coc2c(CO)c(O)ccc12
inactive: [9] 90.3%
active: [1] -66.3% | [2] 3.55% | [3] -3.58% | [4] -81.9% | [5] -15.2% | [6] -30.5% | [8] 1.63%

COc1cc(C(=O)N2CCN(C(=O)c3cc(OC)c(OCc4ccccc4)cc3N)CC2)c(N)cc1OCc1ccccc1
inactive: [1] 102% | [2] 90.8% | [3] 111% | [4] 98.3% | [5] 131% | [6] 159% | [7] 132% | [9] 101%

c1ccc(OCC[P+](c2ccccc2)(c2ccccc2)c2ccccc2)cc1
inactive: [2] 26.3% | [3] 29.8% | [4] 63.5% | [5] 40.2% | [6] 60.5% | [7] 74.2% | [9] 34.8%
active: [1] -16.2%

COc1ccc(/C(=C/c2cc(OC)c(OC)c(OC)c2)[N+](=O)[O-])cc1
inactive: [2] 27.9% | [7] 87.4%
active: [1] -13.2% | [3] 5.64% | [4] -69.1% | [5] -1.67% | [6] -74% | [8] -7.93% | [9] 0.326%

COc1cc2c(cc1OCCCCC(=O)Nc1ccc(-c3nc4ccccc4s3)cc1)N=C[C@@H]1CCCN1C2=O
inactive: [3] 15.3%
active: [1] -2.21% | [2] 2.66% | [4] -31.6% | [5] -0.417% | [6] 1.84% | [7] -79.3% | [9] -31.7%

CN(C)c1ccc(/C=N/n2c(-c3cc(F)c(Cl)cc3Cl)nn(CN3CCOCC3)c2=S)cc1
inactive: [1] 104% | [2] 107% | [3] 103% | [4] 69.1% | [5] 107% | [6] 98.6% | [7] 77.9% | [8] 92.4% | [9] 88.8%

CC1=C2C(=C[C@@](C)(CO)[C@@H]2OC(=O)N(C)CCN(C)C(=O)OC(C)(C)C)C(=O)[C@](C)(O)C12CC2
active: [4] -60.4% | [6] -52.5%
inactive: [1] 71.4% | [2] 78.5% | [3] 73% | [5] 68.1% | [7] 97% | [8] 74.6% | [9] 89.7%

COC1OCC(OS(=O)(=O)c2ccc(C)cc2)C(OC(=O)c2ccccc2)C1OC(=O)c1ccccc1 (stereo not given)
inactive: [1] 36.1% | [2] 53.4% | [3] 74.3% | [4] 48.3% | [5] 88% | [6] 54% | [7] 87.4% | [9] 48.9%

COc1cc(NC(C)CCCN2C(=O)c3ccccc3C2=O)c2nc(C)ccc2c1OC (stereo not given)
inactive: [1] 96.8% | [2] 96.3% | [3] 92.1% | [4] 98.1% | [5] 98.8% | [6] 99.5% | [9] 73.6%
active: [8] -56.3%

CCC(C)Nc1ccc(N)cc1 (stereo not given)
active: [1] 7.8% | [2] 8.66% | [4] -2.85% | [9] -13.7%
inactive: [3] 10.5% | [5] 45.4% | [6] 46% | [7] 91.9% | [8] 12.8%

OCCOCC(F)(F)F
inactive: [1] 119% | [2] 97.9% | [3] 116% | [4] 94.1% | [5] 116% | [6] 108%
active: [8] -0.0215%

O=C1C(SCCO)=C(SCCO)C(=O)N1c1ccc(-c2ccccc2)cc1
active: [1] -73.5% | [4] -96.5% | [5] -57.8% | [6] -99.5% | [8] -43.8% | [9] -33.6%
inactive: [2] 129% | [3] 72.4%

OC(COc1ccccc1Cl)CN1CCN(c2ccc(Cl)cc2)CC1 (stereo not given)
inactive: [1] 126% | [2] 106% | [3] 106% | [4] 81.7% | [5] 117% | [6] 94.6% | [7] 78.6% | [8] 46% | [9] 95.3%

c1cncc(-c2nc3ccccc3[nH]2)c1
inactive: [1] 106% | [2] 120% | [3] 89.8% | [4] 82.3% | [5] 148% | [6] 91% | [7] 84.4% | [8] 110% | [9] 97.4%

Cc1cccc[n+]1CCC[n+]1ccccc1C
inactive: [1] 100% | [2] 94.6% | [3] 101% | [4] 99% | [5] 88% | [6] 109% | [7] 109% | [8] 99.6% | [9] 86.1%

Cc1cn(C2CC(N=[N+]=[N-])C(COP(=O)(O)OP(=O)(O)OP(=O)(O)O)O2)c(=O)[nH]c1=O (stereo not given)
inactive: [1] 107% | [2] 116% | [3] 124% | [4] 98.5% | [5] 113% | [6] 124% | [7] 131% | [9] 16.8%
active: [8] -98%

Cc1cn([C@]2(CF)O[C@H](CO)C2C)c(=O)[nH]c1=O (stereo not given in full)
inactive: [1] 98.3% | [2] 106% | [3] 125% | [4] 109% | [5] 109% | [6] 112% | [8] 114% | [9] 94%

Cc1cc2nc(-c3c(N)ncc(C#N)c3-c3ccc(Cl)cc3)[nH]c2cc1C
inactive: [1] 59.9% | [2] 63.7% | [3] 76.5% | [4] 77.8% | [5] 41.5% | [6] 67.7% | [7] 44.1% | [8] 54.5% | [9] 73.3%

COC(=O)c1oc2c(C(=O)/C=C/c3ccc(OC)cc3)c(OCCN3CCOCC3)ccc2c1C
active: [1] -30.6% | [2] 9.46% | [4] -66.4% | [6] -34.5% | [7] -47.7% | [8] -38.4% | [9] -20.5%
inactive: [3] 17.5% | [5] 25.4%

COC(OC)C1(c2ccccc2)NC(=O)NC1=O (stereo not given)
inactive: [1] 104% | [2] 112% | [3] 101% | [4] 101% | [5] 101% | [6] 108% | [7] 108% | [8] 112% | [9] 89.1%

COc1cccc(C2CC(c3cc(OC)c(OC)c(OC)c3)=NN2)c1 (stereo not given)
inactive: [1] 94% | [2] 117% | [3] 91.8% | [4] 94.9% | [5] 106% | [6] 94.3% | [7] 82.2% | [9] 81.2%

COc1cc2c(/C=C3/C(=O)Nc4ccc(O)cc43)c(Cl)n(Cc3cc(OC)c(OC)c(OC)c3)c2cc1C
inactive: [1] 36.7% | [2] 13.3% | [3] 59.6% | [5] 25.8% | [6] 130%
active: [4] -0.307% | [8] -9.62% | [9] -24.1%
